# Test results as given in PubChem BioAssay AID1053119 (Broad Institute, 2014).
# Potency and affinity values are given separately. Results filed as inconclusive are left out. Where a call stands in place of a potency, no number is given. Calls of active or inactive are those of the source.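 The calls were made as follows: active = signal loss from cell killing with fitted potency at or below twice the top valid dose; inconclusive = flat drop of 30 to 70%, or unreliable curve fit; inactive = opposite direction, flat within 30%, or weaker potency.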
# Assay: viability loss in A549 lung cancer cells – cell-based, cherry-picks, 26 µM top dose, cytotoxicity control, dose response (AID 1053119)
# Conditions: CellTiter-Glo ATP luminescence, 72 h; series mostly up to 26 µM
row,Compound,outcome
1,COC(=O)C[C@@H]1CC[C@H]2[C@H](COc3ccc(NC(=O)Cc4cccs4)cc3C(=O)N2C)O1,inactive
2,COC(=O)C[C@H]1CC[C@H]2[C@H](COc3ccc(NC(=O)Cc4cccs4)cc3C(=O)N2C)O1,inactive
3,Cc1ccc(NC(=O)COC(=O)c2cc(Cl)ccc2[N+](=O)[O-])c(C)c1,inactive
4,Cc1ccc(Nc2nnc(SCc3ccccc3)s2)cc1,inactive
5,CC(C)(C)[S@@](=O)N1Cc2cc(C(=O)NCc3ccccc3F)nc(-c3cccc(-c4cncnc4)c3)c2[C@H]1CCO,inactive
6,O=S(=O)(c1cccc(F)c1)N1CC[C@H]2[C@H](CO)Nc3ccc(-c4cccc(F)c4)cc3[C@H]21,inactive
7,C[C@H](CO)N1C[C@H](C)[C@H](CN(C)C(=O)c2cccc(F)c2)Oc2ncc(-c3ccccc3)cc2C1=O,inactive
8,CO[C@@H]1CN(C)C(=O)c2cc(NC(=O)Nc3ccc(Cl)c(Cl)c3)ccc2OC[C@H](C)NC[C@@H]1C,inactive
9,O=C(CCC(=O)c1cccs1)NCc1cccnc1,inactive
10,CCN(Cc1ccncc1)C(=O)c1ccc2c(c1)S(=O)(=O)c1ccccc1C2=O,inactive
11,Cn1cnc(S(=O)(=O)N2CCN(c3ccccc3)CC2)c1,inactive
12,C[C@@H]1CN([C@@H](C)CO)C(=O)c2cc(-c3ccccc3)cnc2O[C@@H]1CN(C)Cc1ccccc1,inactive
13,Nc1nc(-c2cc3c(cc2Cl)OCCO3)cs1,inactive
14,N#Cc1ccc(-c2ccc3c(c2)[C@@H]2[C@@H](CCN2S(=O)(=O)c2cccc(F)c2)[C@@H](CO)N3)cc1,inactive
15,Cc1ccc([N+](=O)[O-])cc1NC(=O)CN(C(=O)c1ccccc1Cl)C1CCCCC1,inactive
16,C[C@H](O)C#Cc1ccc2c(c1)O[C@H](CN(C)C)[C@@H](C)CN([C@H](C)CO)S2(=O)=O,inactive
17,COCC(=O)Nc1ccc2c(c1)C(=O)N(C)[C@@H]1CC[C@@H](CC(=O)NCc3ccccc3Cl)O[C@@H]1CO2,inactive
18,C[C@H](O)C#Cc1ccc2c(c1)O[C@H](CN(C)C)[C@@H](C)CN([C@@H](C)CO)S2(=O)=O,inactive
19,COC(=O)c1cn(CC(=O)NCc2ccco2)c2ccccc12,inactive

row,Compound,outcome
1,C[C@H]1CN([C@@H](C)CO)C(=O)c2cc(NC(=O)C3CCCCC3)ccc2O[C@H]1CN(C)Cc1ccc(-c2ccccc2)cc1,inactive
2,COc1cccc(-c2ccc3c(c2)[C@@H]2[C@@H](CCN2S(=O)(=O)c2cccc(OC)c2)[C@@H](CO)N3)c1,inactive
3,CC1CN(C(=O)c2cc3c(=O)n4ccccc4nc3n2C)CC(C)O1 (configuration not stated),inactive
4,C[C@@H]1CN([C@H](C)CO)C(=O)c2cc(NC(=O)CCCN(C)C)ccc2O[C@H]1CN(C)Cc1ccc(-c2ccccc2)cc1,inactive
5,C[C@@H]1CN([C@H](C)CO)C(=O)c2cc(-c3ccccc3)cnc2O[C@@H]1CN(C)C(=O)c1cccc(F)c1,inactive
6,O=C(Nc1ccccc1F)N1C[C@H]2[C@@H](c3ccccc31)[C@H](CO)N2C(=O)C1CC1,inactive
7,O=S(=O)(c1ccccc1F)N1CC[C@@H]2[C@H]1c1cc(-c3cccc(F)c3)ccc1N[C@@H]2CO,inactive
8,CCOC(=O)c1nnn(-c2ccc(OC)cc2)c1N,inactive
9,O=C(Nc1ccccc1F)N1C[C@@H]2[C@H](c3ccccc31)[C@H](CO)N2C(=O)C1CC1,inactive
10,Cc1cccc(NC(=O)c2ccc(S(=O)(=O)N3CCCCC3)cc2)n1,inactive
11,CN1c2ccc(-c3ccccc3)cc2[C@H]2[C@H](CCN2C(=O)CN2CCOCC2)[C@@H]1CO,inactive
12,COc1cccc(-c2ccc3c(c2)[C@@H]2[C@@H](CCN2S(=O)(=O)c2cccc(OC)c2)[C@H](CO)N3)c1,inactive
13,COc1cccc(CNC(=O)CCc2nnc3ccc(NCCCN4CCCC4=O)nn23)c1,inactive
14,CO[C@H]1CN(C)C(=O)c2cc(NC(C)=O)ccc2OC[C@@H](C)N(C(=O)CN2CCOCC2)C[C@H]1C,inactive
15,COCC(=O)Nc1ccc2c(c1)C(=O)N(C)[C@@H]1CC[C@H](CC(=O)NCc3ccccc3Cl)O[C@@H]1CO2,inactive
16,C[C@H](O)C#Cc1ccc2c(c1)O[C@@H](CN(C)C)[C@H](C)CN([C@H](C)CO)S2(=O)=O,inactive
17,O=C(Nc1ccccc1F)N1C[C@H]2[C@@H](c3ccccc31)[C@@H](CO)N2C(=O)C1CC1,inactive
18,C[C@H]1CN([C@@H](C)CO)C(=O)c2cc(-c3ccccc3)cnc2O[C@@H]1CN(C)C(=O)c1cccc(F)c1,inactive
